# Measured values reported in the supplement of paper PMC9023506.
# Where a name gives a salt, the structure may show the parent alone.
# Test system: Danio rerio larvae (5 dpf)
# Assay: habituation to 1-s acoustic pulses, difference vs DMSO (percentage points (treated minus DMSO)); higher = more of the behaviour than the DMSO vehicle control
# Settings: 10 µM; exposure time: 3 h pre-incubation + 3 h imaging
# Method in brief: (§1)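 Library drugs were diluted 1000× from DMSO stocks into egg water to reach 10 µM and applied to 5-dpf wild-type zebrafish larvae in 96-well ProxiPlates, 48 larvae per drug. The larvae stayed exposed for 3 h before imaging and for the 3 h of imaging at 28.5 °C. Behaviour scores, given in percentage points, are the treated mean minus the vehicle mean for movement and upper-half location.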
row,Compound,habituation to 1-s acoustic pulses
1,COc1cc2nc(N3CCN(C(=O)c4ccco4)CC3)nc(N)c2cc1OC [Prazosin hydrochloride],0.4
2,CC1=Nc2ccc(Cl)cc2S(=O)(=O)N1 [Diazoxide],9.12
3,CN(C)CCc1c[nH]c2ccc(Cn3cncn3)cc12 [Rizatriptan benzoate],-2.41
4,O=c1[nH]c(=O)n([C@H]2C[C@H](O)[C@@H](CO)O2)cc1C(F)(F)F [Trifluorothymidine],4.64
5,O=C(NCC1CCCCN1)c1cc(OCC(F)(F)F)ccc1OCC(F)(F)F (stereo unspecified) [Flecainide acetate],-2.35
6,CCOC(=O)c1ncn2c1CN(C)C(=O)c1cc(F)ccc1-2 [Flumazenil],-2.91
7,CN1CCC[C@@H]1Cc1c[nH]c2ccc(CCS(=O)(=O)c3ccccc3)cc12 [Eletriptan hydrobromide],10.1

# Test system: Danio rerio larvae (5 dpf)
# Assay: excitability to 1-s acoustic pulses, difference vs DMSO (percentage points (treated minus DMSO)); higher = more of the behaviour than the DMSO vehicle control
# Settings: 10 µM; exposure time: 3 h pre-incubation + 3 h imaging
# Method in brief: as §1
row,Compound,excitability to 1-s acoustic pulses
1,CC(C)n1c(/C=C/C(O)CC(O)CC(=O)O)c(-c2ccc(F)cc2)c2ccccc21 (stereo unspecified) [Fluvastatin sodium],3.77
2,NC(=O)OCC(COC(N)=O)c1ccccc1 [Felbamate],-4.78
3,COc1cc2nc(N3CCN(C(=O)c4ccco4)CC3)nc(N)c2cc1OC [Prazosin hydrochloride],13.5
4,CC1=Nc2ccc(Cl)cc2S(=O)(=O)N1 [Diazoxide],0.689
5,CCc1ccc(CCOc2ccc(CC3SC(=O)NC3=O)cc2)nc1 (stereo unspecified) [Pioglitazone hydrochloride],6.94
6,CN(C)CCc1c[nH]c2ccc(Cn3cncn3)cc12 [Rizatriptan benzoate],-3.58
7,NC(=O)N1c2ccccc2C=Cc2ccccc21 [Carbamazepine],-0.497
8,COc1ccc(-c2ccc3cc(C(=O)O)ccc3c2)cc1C12CC3CC(CC(C3)C1)C2 [Adapalene],-0.119
9,CN/C(=N\CCSCc1nc[nH]c1C)NC#N [Cimetidine],-2.12
10,CC(=O)O[C@]1(C(C)=O)CC[C@H]2[C@@H]3C=C(C)C4=CC(=O)CC[C@]4(C)[C@H]3CC[C@@]21C [Megestrol Acetate],14.4
11,CC(C)N(CCCCOCC(=O)NS(C)(=O)=O)c1cnc(-c2ccccc2)c(-c2ccccc2)n1 [Selexipag],5.77
12,C[C@@H](O[C@H]1OCCN(Cc2n[nH]c(=O)[nH]2)[C@H]1c1ccc(F)cc1)c1cc(C(F)(F)F)cc(C(F)(F)F)c1 [Aprepitant],8.09

# Test system: Danio rerio larvae (5 dpf)
# Assay: optomotor response to red moving lines, difference vs DMSO (percentage points (treated minus DMSO)); higher = more of the behaviour than the DMSO vehicle control
# Settings: 10 µM; exposure time: 3 h pre-incubation + 3 h imaging
# Method in brief: as §1
row,Compound,optomotor response to red moving lines
1,COc1ccccc1Oc1c(NS(=O)(=O)c2ccc(C(C)(C)C)cc2)nc(-c2ncccn2)nc1OCCO [Bosentan],-14
2,COc1c(C)c2c(c(O)c1C/C=C(\C)CCC(=O)O)C(=O)OC2 [Mycophenolic acid],-3.36
3,O=C(O)CCCc1ccccc1 [Sodium 4-Phenylbutyrate],3.33
4,CCCc1nc2c(C)cc(-c3nc4ccccc4n3C)cc2n1Cc1ccc(-c2ccccc2C(=O)O)cc1 [Telmisartan],-8.2
5,Nc1nc(NC2CC2)c2ncn([C@H]3C=C[C@@H](CO)C3)c2n1 [Abacavir hemisulfate],-1.56
6,Cc1ccc(NC(=O)c2ccc(CN3CCN(C)CC3)cc2)cc1Nc1nccc(-c2cccnc2)n1 [Imatinib mesylate],-3.1
7,NC(=O)N1c2ccccc2C=Cc2ccccc21 [Carbamazepine],-0.139
8,CC#C[C@]1(O)CC[C@H]2[C@@H]3CCC4=CC(=O)CCC4=C3[C@@H](c3ccc(N(C)C)cc3)C[C@@]21C [Mifepristone],3.5
9,N#Cc1ccc2[nH]cc(CCCCN3CCN(c4ccc5oc(C(N)=O)cc5c4)CC3)c2c1 [Vilazodone hydrochloride],12.8
10,CN/C(=N\CCSCc1nc[nH]c1C)NC#N [Cimetidine],5.88
11,CC(C)N(CCCCOCC(=O)NS(C)(=O)=O)c1cnc(-c2ccccc2)c(-c2ccccc2)n1 [Selexipag],-8.23
12,CCCCc1nc(Cl)c(CO)n1Cc1ccc(-c2ccccc2-c2nnn[nH]2)cc1 [Losartan potassium],-6.11

# Test system: Danio rerio larvae (5 dpf)
# Assay: activity during period 15 (no stimuli), difference vs DMSO (percentage points (treated minus DMSO)); higher = more of the behaviour than the DMSO vehicle control
# Settings: 10 µM; exposure time: 3 h pre-incubation + 3 h imaging
# Method in brief: as §1
row,Compound,activity during period 15
1,CC(C)n1c(/C=C/C(O)CC(O)CC(=O)O)c(-c2ccc(F)cc2)c2ccccc21 (stereo unspecified) [Fluvastatin sodium],5.99
2,COc1cc2nc(N3CCN(C(=O)c4ccco4)CC3)nc(N)c2cc1OC [Prazosin hydrochloride],1.78
3,CC(=O)O[C@H]1C(=O)[C@@]2(C)[C@H]([C@H](OC(=O)c3ccccc3)[C@]3(O)C[C@H](OC(=O)[C@H](O)[C@@H](NC(=O)c4ccccc4)c4ccccc4)C(C)=C1C3(C)C)[C@]1(OC(C)=O)CO[C@@H]1C[C@@H]2O [Taxol],-4.11
4,CN(C)CCc1c[nH]c2ccc(Cn3cncn3)cc12 [Rizatriptan benzoate],-3.72
5,NC(=O)N1c2ccccc2C=Cc2ccccc21 [Carbamazepine],-0.716
6,O=C(NCC1CCCCN1)c1cc(OCC(F)(F)F)ccc1OCC(F)(F)F (stereo unspecified) [Flecainide acetate],-6.75
7,CC(C)OC(=O)C(C)(C)Oc1ccc(C(=O)c2ccc(Cl)cc2)cc1 [Fenofibrate],6.23
8,CCCN(CCc1cccs1)[C@H]1CCc2c(O)cccc2C1 [Rotigotine hydrochloride],-35.4
9,CC(C)CN(C[C@@H](O)[C@H](Cc1ccccc1)NC(=O)O[C@H]1CO[C@H]2OCC[C@H]21)S(=O)(=O)c1ccc(N)cc1 [Darunavir],11.1
10,CNCc1ccc(-c2[nH]c3cc(F)cc4c3c2CCNC4=O)cc1 [Rucaparib camsylate],-8.43
